These results are taken from PubChem BioAssay (NCATS).

Results filed as inconclusive are left out. A number with no mark means an inactive call. Calls of active or inactive are those of the source. The call rests on the fitted dose curve; in most records, active means well fitted curve in the direction sought with a large enough effect; inconclusive means small, poorly fitted or top-dose-only effect, or another doubt; inactive means no such curve, though single readings can be large; an effect the other way counts as inactive or inconclusive.

The target in experiment [1] is Calcium and integrin-binding protein 1 (Homo sapiens) (UniProt Q99828). The experiment can be described thus: Primary qHTS for Identification of Calcium Integrin Binding Protein 1 (CIB1) Competitor (AID 1508620).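 Further: GST tagged CIB1 binding a fluorescein labelled alphaIIb integrin peptide tracer; top concentration of the series differs between compounds; on the % scale 0 is the no-effect control and ±100 the full control effect.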 Put shortly:
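CIB1-GST (1 uM final) and compound incubated 15 min at room temperature before adding FITC-alphaIIb peptide tracer (100 nM final). Competition for binding read by fluorescence polarization (ex 480, em 540) after another 15 min at room temperature.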
On the technique in general: Quantitative high-throughput screening tests each substance at several concentrations.

Experiment [2] addresses Rap guanine nucleotide exchange factor 3 (Homo sapiens) (UniProt O95398). Briefly: Confirmatory qHTS for agonist of cAMP-regulated guanine nucleotide exchange factor 3 (EPAC1) (AID 1645881).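 Further: EPAC1 catalysed release of BODIPY-GDP from Rap1B seen as fluorescence loss; 100% = effect of cAMP agonist control; nearly all actives have a fitted effect of over 75% in size.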
Experiment [3] concerns the target Rap guanine nucleotide exchange factor 4 (Homo sapiens) (UniProt Q8WZA2). Briefly: Confirmatory qHTS for agonist of cAMP-regulated guanine nucleotide exchange factor 4 (EPAC2) (AID 1645884).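 Further: nucleotide exchange releases bodipy-GDP from Rap1 and this lowers its fluorescence; on the % scale 0 is the no-effect control and ±100 the full control effect; nearly all actives have a fitted effect of over 65% in size.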
Experiment [4] shares this target. The experiment can be described thus: Confirmatory qHTS for antagonist of cAMP-regulated guanine nucleotide exchange factor 4 (EPAC2) (AID 1645885). Further: on the % scale 0 is the no-effect control and ±100 the full control effect; nearly all actives have a fitted effect of over 25% in size.
The target of experiment [5] is Rap guanine nucleotide exchange factor 3 (Homo sapiens) (UniProt O95398). Briefly: Counterscreen qHTS for antagonist of cAMP-regulated guanine nucleotide exchange factor 3 (EPAC1) (AID 1645888). Further: % of control where 0% means no effect. Put shortly:
(§1)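 Rap1B-BODIPY-GDP 250 nM + GDP 50 uM; cpds 7-pt, final 9.74 nM–152 uM (activator mode) or from 7.32 nM upwards (inhibitor mode); RT; FI 480/540 nm at 5 and 30 min, then ± cAMP, reread.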
(In general: The purpose of a counterscreen is to sort out artefacts and off-target activity.)

Experiment [6] shares this target. The experiment can be described thus: Counterscreen qHTS for agonist of cAMP-regulated guanine nucleotide exchange factor 3 (EPAC1) (AID 1645889). Further: % of control where 0% means no effect; nearly all actives have a fitted effect of over 40% in size. Put shortly: as §1
Experiment [7] addresses Glutathione peroxidase 1 (Homo sapiens) (UniProt P07203). The experiment can be described thus: Primary qHTS Assay for Inhibitors of Recombinant Selenoprotein Glutathione Peroxidase 1 (GPX1) (AID 1845191). Further: on the % scale 0 is the no-effect control and ±100 the full control effect; nearly all actives have a fitted effect of over 65% in size. The method, boiled down:
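NADPH consumption tracked by fluorescence at 340/450 nm between t=0 and t=15 min, room temperature. Final mix: 10 nM GPX1, 100 nM glutathione reductase, 1 mM GSH, 0.5 mM NADPH, 0.5 mM cumene hydroperoxide, 0.01% BSA; 30 min compound–enzyme preincubation.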

Experiment [8] concerns the target Rap guanine nucleotide exchange factor 3 (Homo sapiens) (UniProt O95398). Briefly: Confirmatory qHTS for antagonist of cAMP-regulated guanine nucleotide exchange factor 3 (EPAC1) (AID 1645880). Further: nearly all actives have a fitted effect of over 55% in size. Further: potency means the concentration at half of the fitted maximal effect. Put shortly: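 Released BODIPY-GDP fluoresces less than Rap1-bound BODIPY-GDP; the signal is followed at 480/540 nm at 5-min intervals over 30 min, after 5 min at room temperature. Reactions contain 100 nM EPAC1, 250 nM RAP1B-BODIPY-GDP and 50 uM GDP; results are normalized to ATA and DMSO.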

Experiment [9] is described as follows: qHTS for Inhibitors of Ubiquitin-specific Protease USP2a Using CHOP2 as the Reporter: Cytotox Assay (AID 652170).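 Further: HCT116 human colon cancer cells at 600 per well; series mostly up to about 46 µM; plate controls were DMSO-treated cells for no effect and wells without cells for full effect; nearly all actives have a fitted effect of over 70% in size.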 Put shortly:
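Cytotoxicity read as ATP luminescence (CellTiter-Glo) after 72 hr compound treatment at 37 deg C. Cells: HCT116, 600/well in DMEM plus 10% FBS. Normalization between DMSO-treated cells and cell-free wells.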

For experiment [10], the target named is Ubiquitin carboxyl-terminal hydrolase 2 (Homo sapiens) (UniProt O75604). The experiment can be described thus: qHTS for Inhibitors of Ubiquitin-specific Protease USP2a Using CHOP2 as the Reporter: K484 Substrate (AID 652173).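 Further: cleavage of internally quenched K48 di-ubiquitin substrate measured as rising fluorescence over time; potency means the concentration at half of the fitted maximal effect; nearly all actives have a fitted effect of over 70% in size.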 Put shortly: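 Kinetic fluorescence (Ex 525/Em 598) tracked cleavage of an internally quenched K48 di-ubiquitin substrate, added as a 100 nM solution. The enzyme was added as a 5 nM USP2 solution before compound pinning, with no-enzyme controls. Buffer: Tris pH 8, beta-mercaptoethanol, CHAPS.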

Experiment [11] has as its target Tyrosyl-DNA phosphodiesterase 1 (Homo sapiens) (UniProt Q9NUW8). Briefly: Confirmation Assay for Inhibitors of Tyrosyl-DNA Phosphodiesterase (TDP1) (AID 489007). Further: potency means the concentration at half of the fitted maximal effect; nearly all actives have a fitted effect of over 40% in size. As to conditions: recombinant human TDP1 enzymatic activity, dose-response. The method, boiled down: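 AlphaScreen read-out: streptavidin donor and anti-FITC acceptor beads (10 ug/ml) bind intact substrate, so Tdp1 removal of tyrosine-FITC lowers signal. Enzyme 1 nM, substrate 15 nM, 5 min reaction at room temperature after 15 min compound preincubation.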

Chain of Rap guanine nucleotide exchange factor 3 (Homo sapiens) (O95398 whole entry, looked up): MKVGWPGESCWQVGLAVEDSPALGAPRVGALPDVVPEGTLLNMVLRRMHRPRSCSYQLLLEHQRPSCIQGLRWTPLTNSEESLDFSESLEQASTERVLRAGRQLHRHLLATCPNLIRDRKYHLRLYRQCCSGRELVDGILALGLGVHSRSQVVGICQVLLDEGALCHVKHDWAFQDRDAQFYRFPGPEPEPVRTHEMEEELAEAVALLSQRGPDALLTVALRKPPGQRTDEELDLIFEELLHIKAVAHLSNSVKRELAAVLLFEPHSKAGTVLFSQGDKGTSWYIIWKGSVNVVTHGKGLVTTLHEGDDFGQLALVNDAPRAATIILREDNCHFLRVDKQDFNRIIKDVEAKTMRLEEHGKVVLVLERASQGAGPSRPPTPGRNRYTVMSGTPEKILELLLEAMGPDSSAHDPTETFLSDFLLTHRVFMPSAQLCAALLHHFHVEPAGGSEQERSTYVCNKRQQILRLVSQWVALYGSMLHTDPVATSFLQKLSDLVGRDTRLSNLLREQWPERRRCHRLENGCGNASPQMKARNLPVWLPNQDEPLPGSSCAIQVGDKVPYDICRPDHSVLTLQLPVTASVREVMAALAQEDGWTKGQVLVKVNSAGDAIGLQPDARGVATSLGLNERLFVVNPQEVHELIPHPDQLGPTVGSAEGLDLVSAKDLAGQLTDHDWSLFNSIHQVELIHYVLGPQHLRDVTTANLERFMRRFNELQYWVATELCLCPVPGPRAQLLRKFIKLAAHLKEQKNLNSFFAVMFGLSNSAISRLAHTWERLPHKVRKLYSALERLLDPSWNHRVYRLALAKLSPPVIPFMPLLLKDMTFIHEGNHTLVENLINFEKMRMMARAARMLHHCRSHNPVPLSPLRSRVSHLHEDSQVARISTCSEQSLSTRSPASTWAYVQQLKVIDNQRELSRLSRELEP
Chain of Calcium and integrin-binding protein 1 (Homo sapiens) (Q99828 whole entry, looked up): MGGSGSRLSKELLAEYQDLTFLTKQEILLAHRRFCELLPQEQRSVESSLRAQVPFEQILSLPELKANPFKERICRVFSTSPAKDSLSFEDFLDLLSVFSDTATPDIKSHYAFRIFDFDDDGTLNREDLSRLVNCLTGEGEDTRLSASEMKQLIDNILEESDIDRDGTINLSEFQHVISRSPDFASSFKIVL
Chain of Rap guanine nucleotide exchange factor 4 (Homo sapiens) (Q8WZA2 whole entry, looked up): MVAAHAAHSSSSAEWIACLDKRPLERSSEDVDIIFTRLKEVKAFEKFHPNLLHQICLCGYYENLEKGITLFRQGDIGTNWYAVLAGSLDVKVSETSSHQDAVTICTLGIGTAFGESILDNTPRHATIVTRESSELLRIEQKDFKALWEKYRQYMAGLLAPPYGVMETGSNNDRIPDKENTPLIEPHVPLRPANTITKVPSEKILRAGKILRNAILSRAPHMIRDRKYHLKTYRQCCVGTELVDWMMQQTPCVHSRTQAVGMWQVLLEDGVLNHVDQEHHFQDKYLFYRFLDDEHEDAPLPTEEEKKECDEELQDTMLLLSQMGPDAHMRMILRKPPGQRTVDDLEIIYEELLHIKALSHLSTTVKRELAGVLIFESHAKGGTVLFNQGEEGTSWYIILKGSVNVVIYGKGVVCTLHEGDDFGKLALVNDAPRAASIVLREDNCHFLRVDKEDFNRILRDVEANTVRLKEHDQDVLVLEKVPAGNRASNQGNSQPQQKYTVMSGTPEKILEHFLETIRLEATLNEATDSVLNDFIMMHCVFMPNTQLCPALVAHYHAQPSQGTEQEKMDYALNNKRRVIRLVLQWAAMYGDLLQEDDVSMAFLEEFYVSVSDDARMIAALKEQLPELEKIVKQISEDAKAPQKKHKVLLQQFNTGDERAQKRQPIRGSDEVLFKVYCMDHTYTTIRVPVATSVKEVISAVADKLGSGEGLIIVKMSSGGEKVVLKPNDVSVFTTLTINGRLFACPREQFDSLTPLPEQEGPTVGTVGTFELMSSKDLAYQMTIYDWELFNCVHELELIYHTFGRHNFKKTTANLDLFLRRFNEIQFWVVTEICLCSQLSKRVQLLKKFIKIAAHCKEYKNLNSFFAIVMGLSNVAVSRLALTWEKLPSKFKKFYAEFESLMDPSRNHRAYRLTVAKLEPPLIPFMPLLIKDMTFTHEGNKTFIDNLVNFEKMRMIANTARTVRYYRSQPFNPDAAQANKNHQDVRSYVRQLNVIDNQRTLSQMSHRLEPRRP
Chain of Glutathione peroxidase 1 (Homo sapiens) (P07203 whole entry, looked up): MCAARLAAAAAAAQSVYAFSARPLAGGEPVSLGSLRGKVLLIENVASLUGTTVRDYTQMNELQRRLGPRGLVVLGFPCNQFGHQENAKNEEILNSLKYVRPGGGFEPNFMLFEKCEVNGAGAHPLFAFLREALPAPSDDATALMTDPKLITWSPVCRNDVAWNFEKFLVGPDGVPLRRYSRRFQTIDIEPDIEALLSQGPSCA
Chain of Ubiquitin carboxyl-terminal hydrolase 2 (Homo sapiens) (O75604 whole entry, looked up): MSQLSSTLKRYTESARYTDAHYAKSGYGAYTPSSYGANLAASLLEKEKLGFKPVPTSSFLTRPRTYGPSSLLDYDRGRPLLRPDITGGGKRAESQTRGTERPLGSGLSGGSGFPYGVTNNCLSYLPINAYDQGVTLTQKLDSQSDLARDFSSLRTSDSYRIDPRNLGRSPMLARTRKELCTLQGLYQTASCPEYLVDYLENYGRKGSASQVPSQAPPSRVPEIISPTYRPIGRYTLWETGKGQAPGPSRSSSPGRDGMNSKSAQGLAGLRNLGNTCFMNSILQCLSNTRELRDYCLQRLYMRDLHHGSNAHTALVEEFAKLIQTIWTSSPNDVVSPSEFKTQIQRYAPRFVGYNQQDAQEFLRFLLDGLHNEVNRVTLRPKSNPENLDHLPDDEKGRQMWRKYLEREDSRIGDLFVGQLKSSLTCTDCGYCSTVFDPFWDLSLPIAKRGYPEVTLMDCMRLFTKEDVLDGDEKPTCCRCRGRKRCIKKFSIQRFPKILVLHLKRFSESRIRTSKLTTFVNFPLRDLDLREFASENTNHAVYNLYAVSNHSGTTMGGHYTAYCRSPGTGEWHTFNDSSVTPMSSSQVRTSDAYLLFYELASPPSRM
Chain of Tyrosyl-DNA phosphodiesterase 1 (Homo sapiens) (Q9NUW8 whole entry, looked up): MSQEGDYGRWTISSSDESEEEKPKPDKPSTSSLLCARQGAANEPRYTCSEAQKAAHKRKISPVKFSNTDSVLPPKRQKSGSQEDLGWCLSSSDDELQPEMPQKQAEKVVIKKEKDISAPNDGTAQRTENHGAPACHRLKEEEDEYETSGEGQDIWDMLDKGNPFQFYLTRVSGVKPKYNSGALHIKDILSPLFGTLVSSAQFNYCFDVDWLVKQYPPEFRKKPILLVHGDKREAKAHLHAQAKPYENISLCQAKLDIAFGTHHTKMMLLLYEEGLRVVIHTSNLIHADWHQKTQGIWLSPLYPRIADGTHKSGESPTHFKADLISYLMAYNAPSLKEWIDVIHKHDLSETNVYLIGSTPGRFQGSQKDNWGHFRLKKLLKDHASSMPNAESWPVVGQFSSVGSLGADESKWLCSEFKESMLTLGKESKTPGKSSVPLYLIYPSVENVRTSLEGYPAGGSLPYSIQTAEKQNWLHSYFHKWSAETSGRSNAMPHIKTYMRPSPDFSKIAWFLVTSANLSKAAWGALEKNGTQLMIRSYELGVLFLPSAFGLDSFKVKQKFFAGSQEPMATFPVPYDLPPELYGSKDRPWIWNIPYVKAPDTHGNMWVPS

For `CCOc1ccccc1CNc1ncnc2ccc(-c3c(C)noc3C)cc12`, the Potency result in experiment [1] and in [4] was “inactive” each time. In addition, the outcome in experiment [2], in experiment [3], in experiment [5] and in [6] was inactive.
As to `O=C1CCCC2=C1C(c1ccccc1I)N=C(Nc1nc3ccccc3o1)N2` (configuration not stated), the Potency entry in experiment [1] and in experiment [7] was “inactive” each time.
With `COc1ccc(N2C(=O)c3ccccc3C2=O)cc1`, the Potency entry in experiment [1], in experiment [8] and in experiment [4] was “inactive” throughout. In addition, the outcome in experiment [2], in experiment [3], in experiment [5] and in experiment [6] was inactive.
On to `CC(=O)NS(=O)(=O)c1ccc(NC(=O)c2cc(-c3ccc(C)c(C)c3)nc3ccccc23)cc1`, for which the Potency entry in [9] and in experiment [1] was “inactive” in each case. Also, the Potency in experiment [10] is 12.2 µM (active); in experiment [8], 44.7 µM (active). Further, the compound was classed as inactive in experiment [2] and in experiment [5]. Also, the activation in experiment [3] is 5.88% [at 17.1 µM]. For the same compound, the activity change, negative = inhibition in experiment [4] was -11.1% [at 12.7 µM].
Take `O=C(CSc1nnc(-c2cccc(S(=O)(=O)N3CCCC3)c2)n1-c1ccccc1)Nc1ccc(C(=O)O)cc1`: the Potency entry in experiment [1] is “inactive”. Also, the call in experiment [2] and in [5] was inactive. In addition, the activation in [3] is -2.44% [at 17.1 µM]. The activity change, negative = inhibition in experiment [4] was -11.1% [at 12.7 µM].
Take `Cc1ccc(NC(=O)CN2C(=O)N/C(=C\c3cccn3-c3cccc(C(=O)O)c3)C2=O)cc1`: the Potency in [11] was 1.12 µM (active). For the same compound, the Potency result in experiment [1] was “inactive”.
For `CC(=O)NC(c1ccco1)c1cc(Cl)c2ccccc2c1O` (configuration not stated), the Potency entry in [1] and in experiment [8] was “inactive” throughout. In addition, the result in experiment [2] and in experiment [5] was inactive. The activation in [3] is 3.62% [at 17.1 µM].
Consider `Cc1ccc(NS(=O)(=O)c2cc3c(cc2N[C@H](C)CO)NC(=O)CC3)cc1C`, for which the Potency result in [1] and in [7] was “inactive” each time.
